The text below walks through data of PubChem BioAssay AID1259313 (Sanford-Burnham Center for Chemical Genomics, 2017).

SMILES strings stand for the structures. In all, about 340,000 compounds went through this assay and about 8,500 (2.5%) were called active. Many of the other results were omitted from the sample, so actives are more common in it than they were. Values without a mark were called inactive.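 Rule for the calls: active = melting temperature shift of at least 10% of the positive control shift, at one fixed dose; inactive = the rest.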

The test system of the experiment is Glutamate receptor ionotropic, NMDA 3A (GRIN3A) ligand-binding domain. Kind of experiment: binders of NR3A ligand-binding domain, primary screen, biophysical, differential scanning fluorimetry, uHTS (AID 1259313). The following applies: NR3A LBD differential scanning fluorimetry, at 25 µM, active compounds read high, 0% = protein alone, 100% = glycine-bound protein. (In DSF a fluorescence change marks the thermal transition of the protein.)
For `CSc1ccccc1-c1nnc(-c2ccc(Cl)cc2)o1`, the Tm shift relative to glycine control is 0.54%. With `Cc1ccc(O/C=C2\OC(=O)c3ccccc32)cc1`, the Tm shift relative to glycine control was 49.4% (active). For the compound `CCCNC(=O)CSc1nc(Cc2ccccc2)nc2ccccc12`, the Tm shift relative to glycine control was -0.71%.

Take `Cc1ccc(C)c(C(=O)N2CCC(n3nccc3NC(=O)C3CC3)CC2)c1`: the Tm shift relative to glycine control was 0.44%. Take `CCOC(=O)C1CCCN(C(=O)Cn2ncc3c(=O)oc4ccc(C)cc4c32)C1` (stereo not given): the Tm shift relative to glycine control is -4.2%. Consider `OCCCC1CCCCN1Cc1nc(Cc2ccccc2Cl)no1` (stereo not given), for which the Tm shift relative to glycine control was 0.08%. As for `CCOC(=O)c1c(-c2ccccc2)oc2cc(Br)c(O)c(C=O)c12`, the figure is -7.04%; as for `O=C(Cc1cccs1)Nc1ccc([N+](=O)[O-])cc1`, 0.1%. Turning to `COCC(=O)Nc1ccc(Br)cc1`, the Tm shift relative to glycine control was -2.19%. Turning to `Cc1ccc(-c2nnc(-c3ccc(NC(=O)c4cccs4)cc3)o2)cc1`, the Tm shift relative to glycine control is 22.2% (active).

Turning to `CSc1nsc(NC(=O)Nc2ccccc2)n1`, the Tm shift relative to glycine control is 19.7% (active). The value for `Cc1cc(CN(C)C(=O)c2cc(COc3ccc(C)c(C)c3)on2)n[nH]1` was -0.56%; that for `Cc1cc(=O)oc2cc(OCCC[n+]3ccccc3)ccc12` was -1.47%. In the case of `Cc1cc(Cl)c(S(=O)(=O)N(C)C)cc1OCC(N)=O`, the Tm shift relative to glycine control was 10.2% (active). For `CCCn1c(N)c(N(CCOC)C(=O)C2CCCC2)c(=O)[nH]c1=O`, the Tm shift relative to glycine control is 0.34%. Take `COc1cc(C2c3cc4c(cc3C(O)C3COC(=O)C23)OCO4)cc(OC)c1OC` (stereo not given): the Tm shift relative to glycine control is 0.33%. `Cc1cccc(NC(=O)c2ccc3ccccc3n2)n1`: the Tm shift relative to glycine control was -0.88%.

As for `CCOC(=O)c1ccccc1NC(=O)CSc1nc2c(sc(=S)n2CC)c(=O)[nH]1`, the Tm shift relative to glycine control was 2.58%. Take `O=C(NCc1ccccn1)Nc1ccc(Cl)cc1`: the Tm shift relative to glycine control was -1.47%. Take `Cc1ccc(NC(=O)Nc2ccc3oc(C)nc3c2)cc1`: the Tm shift relative to glycine control is -7.01%. As for `O=C(c1ccc(-n2cnnn2)cc1)N1CCN(C(c2ccccc2)c2ccccc2)CC1`, the Tm shift relative to glycine control is -0.38%. Regarding `COc1ccc(-c2ccc3c(c2)C2CC3CCN2CCC#N)cc1` (stereo not given), the Tm shift relative to glycine control was 0.87%.

For `c1ccc(C(=NNc2nc3ccccc3s2)c2ccccn2)cc1`, the Tm shift relative to glycine control was -7.5%. Consider `O=c1c2ccccc2nc2n1C(CSc1ccc(F)cc1)CN2` (stereo not given), for which the Tm shift relative to glycine control is -3.8%.

Turning to `O=C(COC(=O)CCc1c[nH]c(=O)[nH]1)Nc1ccccc1Cl`, the Tm shift relative to glycine control is 1.15%. As for `Cc1nc(C)c(-c2nnc(-c3cccc(S(=O)(=O)N(C)C)c3)o2)cc1C(=O)NN`, the figure is 4.67%; as for `CN1C(=O)c2cccc3c(N)ccc(c23)C1=O`, 11.8% (active). As for `COC(=O)COc1ccc2c(=O)c(Oc3ccccc3Br)coc2c1`, the figure is 17.5% (active); as for `COc1cc(OC)cc(C(=O)NCC(=O)N2CCCCCCC2)c1`, 3.22%; as for `Cc1cc(C)cc(NS(=O)(=O)Cc2ccccc2)c1`, 1.07%. As for `CCCCn1c(N)c(N(CC)C(=O)c2ccccc2C(F)(F)F)c(=O)[nH]c1=O`, the figure is -1.66%; as for `NC(=O)CSc1c[nH]c2ccccc12`, 0.83%. Turning to `COc1cccc(NC(=O)COC(=O)/C=C/c2ccco2)c1`, the Tm shift relative to glycine control was -0.92%.

With `COc1ccc(-c2cn[nH]c2-c2ccc(OC)cc2)cc1`, the Tm shift relative to glycine control was 0%. In the case of `OCC1(Cc2ccccc2C(F)(F)F)CCN(Cc2ccncc2)CC1`, the Tm shift relative to glycine control is -1.43%.

For the compound `O=C(Nc1ccnn1C1CCN(Cc2cccc(OCCO)c2)CC1)C1CCCC1`, the Tm shift relative to glycine control is 0.6%. As for `CCN(CC)CCCNC(=O)c1cn(C)c2ccc(S(=O)(=O)N(C)C3CCCCC3)cc2c1=O`, the Tm shift relative to glycine control was -1.61%. As for `O=C(/C=C/c1cn(-c2ccccc2)nc1-c1ccc2c(c1)OCCO2)NCCCN1CCOCC1`, the figure is -0.74%; as for `CCCn1c(=O)c2c(C(F)(F)F)cc(-c3cccs3)nc2n(CCC)c1=O`, 0.77%. On to `Nc1nnn(CC(=O)N/N=C/c2ccccc2)n1`, for which the Tm shift relative to glycine control is -2.09%. As for `O=S(=O)(Nc1n[nH]c(C(F)(F)F)n1)c1ccccc1`, the Tm shift relative to glycine control is -16.9%. On to `Cn1c(Nc2cccc(Cl)c2)nc2ccccc21`, for which the Tm shift relative to glycine control was 8.46%. The value for `Cc1cc(C)c(C)c(S(=O)(=O)N2CCN(C(=O)c3ccc4c(=O)n5c(nc4c3)CCC5)CC2)c1C` was -1.83%; that for `O=C(Nc1cccnc1Cl)c1cc(-c2cccc(Cl)c2)on1` was -2.35%.

Take `O=C(COC(=O)c1cc(=O)[nH]c2ccccc12)Nc1nc(-c2cccc(Br)c2)cs1`: the Tm shift relative to glycine control is 10.6% (active). Turning to `CSc1nc2ccc(NC(=O)c3c(F)cccc3F)cc2s1`, the Tm shift relative to glycine control is 3.67%. The value for `COc1ccc(C(=O)COC(=O)COc2ccc(C)c(C)c2)cc1` was 12% (active); that for `O=C(N/N=C/c1c[nH]c2ccccc12)c1cc2ccccc2o1` was 28.7% (active). The value for `Cc1onc(-c2c(F)cccc2Cl)c1C(=O)Nc1cccc(S(=O)(=O)N2CCCCC2)c1` was -2.74%; that for `COc1ccc(C(=O)NCc2nnc(SCC(=O)NC3=NCCS3)n2C)cc1` was -1.86%; that for `CC(C(=O)c1ccc(-c2ccccc2)cc1)[n+]1cccc(Br)c1` (stereo not given) was -2.4%. In the case of `COc1ccc(-c2nc(N)ncc2-c2ccc(Cl)cc2)c(O)c1`, the Tm shift relative to glycine control is -3.97%. `CC(C)OCCCNC(=O)C1CC(=O)N(C2CCCCCCC2)C1` (stereo not given): the Tm shift relative to glycine control was 2.24%.

Take `O=C(Nc1cccc(Cl)c1)Nc1ccccc1NS(=O)(=O)c1cccs1`: the Tm shift relative to glycine control was 30.3% (active). The value for `O=c1c2ccccc2nc2n1C(CSCc1ccccc1)CS2` (stereo not given) was -1.4%; that for `O=C(O)C#Cc1cccc2ccccc12` was -2.09%; that for `CCN(c1ccccc1)S(=O)(=O)c1ccc(OCC(=O)N2CCCC2)cc1` was -0.92%. As to `O=C(Nc1ccc(Cl)cc1)Nc1ccc(C(=O)N2CCOCC2)cc1`, the Tm shift relative to glycine control is 2.25%.

Take `O=C1CC(c2cccc(Cl)c2)CC(O)=C1C=Nc1ccccc1` (stereo not given): the Tm shift relative to glycine control was -0.75%. For `CC1Cc2ccccc2N1CC(=O)Nc1ccc(S(N)(=O)=O)cc1` (stereo not given), the Tm shift relative to glycine control is 6.2%.
